In all, about 2,300 compounds went through this assay and about 30 (1%) were called active. Only a sample is shown. Values without a mark were called inactive.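 Rule for the calls: active = activation of at least 30% at 10 µM; inactive = the rest.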

The experiment is described as follows: beacon detection-step fluorescence artefacts – biochemical, fluorescent molecular beacon, single concentration, artefact control for DNMT1 inhibitor project, confirmation (AID 602387).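 Note: DNMT1 catalytic domain with a HinP1I cleavage step and a FAM/dabcyl DNA beacon.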 Particulars: DNMT1 molecular beacon spectral interference counterscreen, fluorescence 485/520; at 10 µM; active compounds read high. (In general: A counterscreen serves to expose hits that act by an unwanted route or on another target.)
For `COc1ccc(/C=C2\SC(=N)N(c3ccc(F)cc3)C2=O)cc1`, the activation (fluorescence interference) is 2.19%.

Regarding `O=C(Oc1ccc(-c2nc(-c3ccccn3)no2)cc1)c1ccccc1`, the activation (fluorescence interference) is -1.62%. For `CN(Cc1nc2ccc(F)cc2[nH]1)Cc1nc(CC2CC2)no1`, the activation (fluorescence interference) was 5.14%.

As to `O=C(COC(=O)c1ccccc1O)NCc1ccco1`, the activation (fluorescence interference) is 6.37%. For the molecule `Cc1ccc(Cc2cncc(O)c2)cc1S(=O)(=O)O`, the activation (fluorescence interference) was 5.41%. In the case of `O=C(c1ccc(CS(=O)(=O)c2ccccc2)o1)N1CCN(c2ccccc2)CC1` it was -0.52%; in that of `CC(=O)Nc1ccc(SCC(=O)NC(=O)c2ccc(Cl)cc2)cc1`, 4.23%; in that of `O=C(Cn1nnc(-c2ccccc2)n1)N/N=C/c1ccc(-c2ccc(Cl)cc2)o1`, 3.12%. Turning to `O=C(NNc1ccccn1)c1ccc(Cl)nc1`, the activation (fluorescence interference) was 1.8%. As to `CCOC(=O)c1c(NC(=S)NC(=O)/C=C/c2cccs2)sc(C)c1C`, the activation (fluorescence interference) is 2.75%. Turning to `C=CC[C@@H](CC(=O)N[C@H](CO)Cc1ccccc1)C(=O)N[C@@H](COC(=O)[C@@H](CC=C)Cc1ccc(F)cc1)Cc1c[nH]c2ccccc12`, the activation (fluorescence interference) was 10.2%. For the molecule `O=C1CCCC(O)=C1C=NCCc1ccccc1`, the activation (fluorescence interference) was 5.41%. The value for `O/N=C1\CC2(Cc3nonc31)OCCO2` was 2.87%.

As for `c1ccc2cc3c(NCCN4CCOCC4)ccnc3cc2c1`, the activation (fluorescence interference) was -0.48%. In the case of `CS(=O)(=O)c1ccc2c(c1)SC1=NC(=O)/C(=C/c3ccco3)C(=N)N12` it was 1.32%; in that of `Cc1ccc(-c2cc(C(=O)NCc3cn(C)nc3C)c3cc(Br)ccc3n2)cc1`, 2.74%. On to `c1ccc2cc3[nH]c(CN4CCCCC4)nc3cc2c1`, for which the activation (fluorescence interference) was 5.49%. Consider `CCOc1ccccc1/C=c1\sc2nc(-c3ccco3)nn2c1=O`, for which the activation (fluorescence interference) was 3.15%. In the case of `Cc1ccc(-c2nnc(-c3ccc(NC(=O)c4cccs4)cc3)o2)cc1` it was -3.03%.

For `CCOc1cc(CN2CCCC(CO)(Cc3ccc(F)cc3F)C2)ccc1OC` (stereo unspecified), the activation (fluorescence interference) is 4.08%. Turning to `O=C(COC(=O)CCC(=O)c1cccs1)NCc1ccco1`, the activation (fluorescence interference) is 2.99%. In the case of `C=CCn1c(=S)[nH]c2scc(-c3ccco3)c2c1=O` it was -3.16%. Consider `CCOC(=O)/C(C#N)=C/c1ccc(OCC(=O)Nc2ccccc2)c(OC)c1`, for which the activation (fluorescence interference) was 6.65%. `CCNC(=O)C1CCCN(C(=O)c2cc(F)ccc2C)CC1` (stereo unspecified): the activation (fluorescence interference) is 5%.

With `COc1ccc(Cc2nnc(NC(=O)Cc3cccs3)s2)cc1`, the activation (fluorescence interference) was -0.3%.

In the case of `O=C(CSc1nc2ccccc2c(=O)[nH]1)Nc1nc(-c2ccc(Br)cc2)cs1`, the activation (fluorescence interference) is 1.36%. The value for `O=C(c1cccs1)N1CCC(c2nc3ccccc3s2)CC1` was 4.65%; that for `COc1ccc(CC(=O)Nc2ccc(-c3nnc(-c4ccccc4)o3)cc2)cc1` was -2.31%; that for `CSc1ccc(CNC(=O)c2ccc(NC(=O)C3=CSCCO3)cc2)cc1` was 4.08%. Turning to `Cc1ccccc1-n1cc(CNC(=O)CC2C(=O)NCCN2C/C=C/c2ccccc2)cn1` (stereo unspecified), the activation (fluorescence interference) is 1.73%. Regarding `COc1ccc(-n2c(SCC(=O)Nc3sc4c(c3C#N)CCCC4)nnc2-c2ccc(O)cc2)cc1`, the activation (fluorescence interference) is 1.12%.

Take `COc1cc(-c2nnc(NC(=O)CS(=O)(=O)c3ccc(Cl)cc3)o2)cc(OC)c1OC`: the activation (fluorescence interference) is 5.03%. Regarding `COC(=O)CCCCC1=CCC2C(=O)C=C(O)C2C1` (stereo unspecified), the activation (fluorescence interference) is 10.1%. As to `CN(CCOc1ccccc1)C(=O)c1cc(-c2ccco2)nc2ccccc12`, the activation (fluorescence interference) is 3.34%. The value for `CC(=O)Nc1ccccc1Sc1ccc2c3c(cccc13)C(=O)N(c1ccc(C)cc1)C2=O` was 2.58%; that for `CC(Oc1ccccc1)C(=O)Nc1oc(-c2ccco2)c(-c2ccco2)c1C#N` (stereo unspecified) was 0.87%; that for `CCOc1ccc(CN2CCC(n3nccc3NC(=O)C3CC3)CC2)cc1CO` was 3.5%. The value for `CCN(C(=O)CSc1nc(N)cc(=O)[nH]1)C1CCS(=O)(=O)C1` (stereo unspecified) was 2.08%. On to `CC1(C)Cc2nc3sc4c(SCC(=O)NC(c5ccccc5)c5ccccc5)ncnc4c3cc2CO1`, for which the activation (fluorescence interference) was 1.08%. The value for `O=C(COc1ccc(/C=N/NC(=O)c2ccc(O)cc2)cc1)Nc1ccc([N+](=O)[O-])cc1` was -12.5%; that for `C=Cc1ccc(C(=O)N2CCCC(CCC(=O)N3CCN(c4ccccn4)CC3)C2)cc1` (stereo unspecified) was -0.29%; that for `COc1ccc(OCC(=O)NNC(=O)c2ccc(-c3ccccc3)cc2)cc1` was 1.59%. Turning to `O=C(CCN1C(=O)C2C3C=CC(C3)C2C1=O)Nc1ccccc1F` (stereo unspecified), the activation (fluorescence interference) was 1.81%. For the molecule `Cc1cc2nc(-c3ccco3)c(Cc3cccc(F)c3)n2c(C)c1Br`, the activation (fluorescence interference) is 0.96%. In the case of `CC1CN(C(=O)c2ccccc2NS(=O)(=O)c2cccc([N+](=O)[O-])c2)CC(C)O1` (stereo unspecified) it was 1.08%; in that of `CCC/C=C(\CCC)C(NC(=O)Cc1ccccc1)c1ccc(C(=O)OC)cc1` (stereo unspecified), 2.66%.
